# DAX1 inh-1 = DAX1 (NR0B1) inhibitors on StAR promoter, primary screen, cell-based, luminescence, SF-1 (NR5A1), full-length DAX-1. 370,000 compounds, 1.1% hits. inhibition, % at 6.8 µM. HEK293T StAR-luciferase reporter, SF-1/DAX-1 repression relief. AID 652010, 2013;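 active means inhibition above the mean over all tested compounds plus 3 SD, cut at about 3.6% in these data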;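 further: higher inhibition means more luminescence from relief of DAX-1 repression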
# DAX1 inh-2 = DAX1 (NR0B1) inhibitors, primary screen, cell-based, HEK293, Gal4-DAX1, luciferase luminescence. Nuclear receptor subfamily 0 group B member 1 (Homo sapiens), P51843. HEK293 Gal4-DAX1 luciferase reporter. inhibition, % at 6.75 µM. 340,000 compounds, 0.99% hits. AID 504766, 2011;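 active means inhibition above the mean over all tested compounds plus 3 SD, cut at about 4.2% in these data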;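 further: inhibition shows as a rise in luminescence from relieved DAX1 repression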
# Target sequence (P51843 207-470 limits assumed): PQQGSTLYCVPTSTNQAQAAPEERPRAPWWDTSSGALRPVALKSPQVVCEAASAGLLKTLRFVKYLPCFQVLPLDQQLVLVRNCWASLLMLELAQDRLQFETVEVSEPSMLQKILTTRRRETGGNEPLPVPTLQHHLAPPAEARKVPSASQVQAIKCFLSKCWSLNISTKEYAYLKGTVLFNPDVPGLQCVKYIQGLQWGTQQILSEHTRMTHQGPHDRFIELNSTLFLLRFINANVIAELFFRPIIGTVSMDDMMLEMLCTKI
# hgDAF-12 ag = H. glycines DAF-12 receptor agonists, primary screen, cell-based, luminescence, HEK293, GAL4 fusion, UAS-luciferase; HEK293 GAL4-hgDAF12 UAS-luciferase reporter, agonist luminescence; normalized to butyrate control; Nuclear hormone receptor DAF-12 (Heterodera glycines), GAL4 fusion; 370,000 compounds, 1.8% hits; activation, % at 6.8 µM; AID 687014, 2013;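 active means activation above a cutoff set at the mean of all screened compounds plus 3 SD, cut at about 10% in these data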
# hcDAF12 agonist = H. contortus DAF-12 nuclear receptor activators, primary screen, cell-based, luminescence, HEK293, lit1-tk-luc reporter; HEK293 hcDAF-12 lit1-tk-luc reporter; 0% DMSO, 100% Δ7-dafachronic acid; activation, % at 6.8 µM; 370,000 compounds, 1.4% hits; AID 652067, 2013;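 active means activation above the mean of all tested compounds plus 3 SD, cut at about 5.5% in these data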
# ssDAF12 agonist = S. stercoralis DAF-12 nuclear receptor activators, primary screen, cell-based, luminescence, HEK293, GRIP1 co-expression, lit1-tk-luc; HEK293 ssDAF-12/GRIP1 lit1-tk-luc reporter; % of 3 µM dafachronic acid response; activation, % at 6.8 µM; 370,000 compounds, 1% hits; AID 652126, 2013;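 active means activation above the mean over all tested compounds plus 3 SD, cut at about 0.9% in these data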
# A number is an active result; i = inactive; nt = no result shown. Hits are enriched below; roughly 4.1% of the tested compounds scored in any of these assays.
SMILES,DAX1 inh-1,DAX1 inh-2,hgDAF-12 ag,hcDAF12 agonist,ssDAF12 agonist
CCC(C)N1CC23C=CC(O2)C(C(=O)OC)C3C1=O (stereo unspecified),i,6.7,i,i,i
S=c1nc[nH]c2c1[nH]c1ccc(Cl)cc12,i,5.1,i,i,i
Cc1ccc(Cl)cc1N1CCN(C(=O)C2CCC(=O)N2C(C)C)CC1 (stereo unspecified),i,i,i,i,1.7
CCOc1ccc(N2C(=O)C(Cl)=C(Nc3ccccc3O)C2=O)cc1,i,i,i,5.6,i
N#Cc1ccc(CSc2nc3sc4c(c3c(=O)n2-c2ccc(Br)cc2)CCCC4)cc1,i,nt,i,i,i
Cc1ccc(N(CC(=O)N/N=C/c2cccc(Br)c2)S(C)(=O)=O)cc1,i,i,i,i,1.4
COc1ccccc1/C=C/C(=O)NC(=S)Nc1ccccn1,i,i,i,i,1.4
CN(C)c1cccc(NC(=O)c2cccc3ccccc23)c1,i,i,i,6.5,1.2
Cc1cc(NC(=O)CSc2nnc(C)n2-c2ccccc2)no1,i,i,i,i,i
CCCCCCn1c(=O)n2n(c1=O)[C@@H]1CN(S(=O)(=O)c3ccc(C)cc3)C[C@]1(O)[C@@H](OC(=O)NCc1ccc(OC)c(OC)c1)C2,i,i,i,i,i
Cc1cccnc1NC(N)=S,i,i,i,i,i
O=c1c2ccccc2nnn1CSc1nc2ccccc2[nH]1,i,i,11.4,i,i
CCOCc1nnc(NC(=O)c2cccc(OC)c2)s1,i,i,i,i,i
O=C(/C=C/c1ccco1)Nc1cccc(NC(=O)/C=C/c2ccco2)n1,i,i,11,6.4,i
Nc1c(C(=O)N2CCCC2)sc2nc3c(cc12)CCCCCC3,i,i,i,i,i
O=C(c1cc(COc2cccc3cnccc23)on1)N1CCCC(CCCO)C1 (stereo unspecified),i,i,i,i,i
COc1ccc(NC(=O)CN2CCN(c3ccccc3)CC2)cc1,i,i,12.3,i,i
COc1ccc(NC(=O)c2cc3ccccc3oc2=O)c(OC)c1,i,i,11,i,i
O=c1cc(CN2CCN(c3cccc(C(F)(F)F)c3)CC2)nc2sccn12,i,nt,i,i,i
CC(C)c1ccc(C2OCC(C)([N+](=O)[O-])CO2)cc1 (stereo unspecified),3.9,i,i,i,i
C[C@H](O)[C@@H]1CN2CCc3ccc(N4CCOCC4)cc3[C@@H]2C[C@@H]1N(C)C(=O)c1ccco1,i,nt,i,i,i
Cc1nc2ccc(NC(=O)c3ccc(F)cc3Cl)cc2c(=O)[nH]1,i,nt,i,i,i
O=c1c2cc(N3CCOCC3)ccc2[nH]c(=S)n1CC1CCCO1 (stereo unspecified),i,i,i,i,0.9
Cc1cccc(-c2cccc3c4c([nH]c23)[C@@H]2C[C@H](N(C)C(=O)Nc3ccccc3C)[C@H]([C@H](C)O)C(=O)N2CC4)c1,i,nt,i,i,i
COc1ccc(/C=C2\SC(=S)N(CCC(=O)Nc3cccc(O)c3)C2=O)cc1,i,4.8,i,i,i
SMILES,DAX1 inh-1,DAX1 inh-2,hgDAF-12 ag,hcDAF12 agonist,ssDAF12 agonist
CCCCCC(=O)OCc1ccc(C2=CC(=O)CC(C)(C)C2=O)cc1,4.2,i,i,i,i
O=C(NCc1cccs1)c1ccc2sc(COCCO)nc2c1,i,nt,i,i,i
COc1ccc(Cl)cc1C(=O)N/N=C/c1ccc(N2CCOCC2)cc1,i,i,i,i,i
O=C(NCC(=O)N1CCCC1)c1cccs1,i,i,i,i,i
CN(C)c1ccc(Nc2nc(N)c3ccccc3n2)cc1,i,i,10.5,i,i
COC(=O)N/N=C1\CCCc2c(C)cc(C)cc21,i,4.3,i,i,i
CC(C)(C)c1ccc(CC(=O)N2CCC2(C)C(=O)Nc2cnc3ccccc3c2)cc1 (stereo unspecified),i,nt,i,i,i
O=C1N/C(=C/c2ccsc2)C(=O)N1c1ccccc1,i,i,12,i,i

# High-throughput results from PubChem BioAssay.
